Laboratory results reported in PubChem BioAssay.
Inconclusive results are not listed. Calls of active or inactive are those of the source. Unless noted, how the calls were made is not given here.

Tests used:
[1] = yeast TOR pathway RPL19A-GFP modulators, primary screen, cell-based, S. cerevisiae, multiplex flow cytometry (AID 1862; in the data active means percent of DMSO control GFP below about 86%;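 further: lower values mimic rapamycin by blocking the RPL19A rise seen in DMSO cells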); settings: S. cerevisiae RPL19A-GFP strain, flow cytometry fluorescence, 3 h; at 10 µM; stronger effect = lower value
[2] = modulators of MEP2-GFP levels in yeast, primary screen, S. cerevisiae, multiplex flow cytometry (AID 1867;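 active means GFP response, as percent of the DMSO control, above the screen-wide mean plus 3 SD, about 139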;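 further: median GFP channel fluorescence of barcode-gated MEP2-GFP cells measured by flow cytometry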); settings: S. cerevisiae MEP2-GFP strain, 3 h, at 10 µM, stronger effect = higher value
[3] = modulators of CIT2-GFP expression in yeast, primary screen, S. cerevisiae, GFP fusion, multiplex flow cytometry (AID 1870;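 active means percent response above a set limit, the screen-wide mean plus 3 SD, cut at about 130% in these data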;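 further: barcoded CIT2-GFP strain pooled with four other GFP strains with rapamycin as positive control; median GFP fluorescence per well over plate mean of DMSO wells so 100% = DMSO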); settings: 3 h, at 10 µM, stronger effect = higher value
[4] = modulators of LAP4-GFP expression in yeast, primary screen, S. cerevisiae, multiplex flow cytometry (AID 1873;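 active means GFP signal, as percent of the solvent control, above the screen mean plus 3 SD, about 149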); settings: 3 h, at 10 µM, stronger effect = higher value
[5] = modulators of AGP1-GFP expression in yeast TOR pathway, primary screen, cell-based, multiplex flow cytometry, S. cerevisiae (AID 1887;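 active means GFP signal above the screen-wide mean plus 3 SD, that is over about 124.5% of the solvent control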;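 further: AGP1-GFP fusion strain of S. cerevisiae within a five-strain barcoded multiplex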); settings: 3 h, at 10 µM, stronger effect = higher value
[6] = inhibitors of CD8+ T cell-vesicle binding, pilot screen, LFA-1/ICAM-1 modulator project, MLPCN validation set, flow cytometry (AID 2523;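 active means response below a set limit, under 55% cells CD8-positive and vesicle-bound, and CD8 cells' 90th-percentile brightness under 279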;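 on vesicle binding response: mean PE anti-B7-1 fluorescence of CD8+ cells relative to row control; 100% = QL9-loaded vesicles with DMSO vehicle in the same plate row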); settings: 2C mouse CD8+ T cells, at 7 µM, stronger effect = lower value; double positive events: measured here: CD8+/vesicle+ event percentage
[7] = target: Integrin beta-1 (Homo sapiens) + Integrin alpha-4 (Homo sapiens) (UniProt P13612+P05556); experiment: inhibition of HUTS-21 binding to VLA-4, pilot screen, VLA-4 allosteric modulator project, U937 cells, HUTS-21 mAb, flow cytometry, validation set (AID 2674;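 active means inhibition above 50%, about 3 SD of the validation set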;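 further: antibody binding induced by the VLA-4 ligand LDV present at three times its Kd; 0% = LDV ligand with antibody and no compound and 100% = antibody without LDV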); settings: HUTS-21 LIBS mAb binding, at 6.7 µM, stronger effect = higher value
[8] = superoxide lowering in aged yeast cells, pilot screen, validation compound set (AID 2706;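 active means superoxide response below 65% of plate, a cut near 3 SD across the whole screen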;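 further: yeast exposed to compound for one week at 30 degrees C before staining; 100% = mean of all compound wells on the same plate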); settings: S. cerevisiae aging, superoxide DHE fluorescence; at 10 µM; stronger effect = lower value
[9] = target: Beta-adrenergic receptor kinase 1 (Homo sapiens) (UniProt P25098); experiment: GRK2 binders displacing RNA aptamer, biochemical, validation, human GRK2, bead flow cytometry (AID 488806;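 active means aptamer binding inhibition above 30%, about 3 SD of noise from non-fluorescent compounds; inactive means inhibition at or below 30%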); settings: bead-bound GRK2, FAM-aptamer displacement, at 10 µM, stronger effect = higher value
[10] = target: Beta-2 adrenergic receptor (Homo sapiens) (UniProt P07550); experiment: beta2AR agonists driving receptor internalization, pilot screen, cell-based, FAP fluorogen, flow cytometry, validation set (AID 504459;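 active means percent response above 42, roughly 3 SD of non-fluorescent test compounds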;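 further: agonist-driven loss of surface beta2AR via internalization measured by FAP dye flow cytometry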); settings: Am2.2-beta2AR cells, FAP surface receptor flow cytometry; at 10 µM; stronger effect = higher value
[11] = target: AP-2 complex subunit beta (Homo sapiens) (UniProt P63010); experiment: inhibitors of arrestin peptide binding to AP2, pilot screen, biochemical, validation set, GST-AP2 beads, flow cytometry (AID 504541;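 active means inhibition above 54%, about 3 SD of non-fluorescent compounds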;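 further: AP2 carries R879A mutation and is captured from E. coli lysate; bead-bound FITC arrestin peptide fluorescence measuring arrestin peptide binding to AP2; 0% = DMSO wells and 100% = excess unlabeled arrestin peptide control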); settings: FITC arrestin peptide, at 10 µM, stronger effect = higher value
[12] = yeast V-ATPase proton transport modulators, S. cerevisiae, pHLuorin, HTS validation (AID 504600; in the data active means response above about 15%;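 further: plate controls were DMSO for no effect and reference compound for full effect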); settings: S. cerevisiae pHLuorin cytosolic pH, at 10 µM, stronger effect = higher value
[13] = system: anti-desmoglein-3 scFv antibody binding to human DSG3; experiment: inhibitors of anti-DSG3 scFv binding to DSG3, pilot screen, biochemical, validation compound set, bead-based, flow cytometry (AID 588368;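 active means binding below the plate cutoff, the plate median minus 3 SD, with a reading above zero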;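 further: signal is the median channel fluorescence of bead-bound GFP antibody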); settings: Protein G beads, DSG3-Fc, scFv-GFP binding, at 10 µM, stronger effect = lower value
[14] = system: Botulinum neurotoxin type F light chain protease (Clostridium botulinum); experiment: Botulinum neurotoxin type F light chain protease inhibition, multiplex microsphere flow cytometry, validation set (AID 588459); settings: multiplex microsphere protease substrate cleavage assay, at 10 µM, stronger effect = higher value
[15] = target: Botulinum neurotoxin type A (Clostridium botulinum) (UniProt P0DPI0); experiment: BoNT/A light chain protease inhibitors, biochemical, multiplex microsphere flow cytometry, validation set (AID 588460); settings: at 10 µM, stronger effect = higher value
[16] = target: Lethal factor (Bacillus anthracis) (UniProt P15917); experiment: Lethal factor protease inhibitors, Bacillus anthracis, multiplex microsphere cleavage assay, validation set (AID 588461); settings: flow cytometry, at 10 µM, stronger effect = higher value
[17] = inhibitors of fungal efflux pumps CDR1, CDR2, MDR1, pilot screen, validation compound set, multiplex, phenotypic (AID 588506;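 active means efflux inhibition above 0.42, the validation set average plus 4 SD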;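 further: Nile Red retained in cells so higher fluorescence means more efflux inhibition; 0 = negative control wells and 1 = enniatin B 25 µM full block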); settings: S. cerevisiae pump-expressing triplex, Nile Red efflux flow cytometry; at 10 µM; stronger effect = higher value
[18] = target: ATP-binding cassette sub-family B member 6 (Homo sapiens) (UniProt Q9NP58); experiment: ABCB6 transporter inhibitors, pilot screen, K562-ABCB6 cells, flow cytometry, validation set (AID 588550;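 active means inhibition above the screen-wide mean plus 3 SD, about 51%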;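 further: 0% = DMSO wells and 100% = benzethonium chloride 70 µM positive control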); settings: K562-ABCB6 porphyrin accumulation, 1 h, at 10 µM, stronger effect = higher value
[19] = promoters of myeloid differentiation in arrested cells, primary screen, cell-based, GFP/MAC1 double positive, flow cytometry, validation set (AID 588685;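 active means differentiation response of at least 50%, scaled between solvent and reference control, from cells with both markers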;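 further: compound exposure lasts four days before antibody staining and flow analysis; 0% = DMSO wells and 100% = 5 µM fulvestrant positive control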); settings: ER-HoxA9 marrow cells, stronger effect = higher value

Lethal factor (Bacillus anthracis), sequence (P15917 whole entry, looked up): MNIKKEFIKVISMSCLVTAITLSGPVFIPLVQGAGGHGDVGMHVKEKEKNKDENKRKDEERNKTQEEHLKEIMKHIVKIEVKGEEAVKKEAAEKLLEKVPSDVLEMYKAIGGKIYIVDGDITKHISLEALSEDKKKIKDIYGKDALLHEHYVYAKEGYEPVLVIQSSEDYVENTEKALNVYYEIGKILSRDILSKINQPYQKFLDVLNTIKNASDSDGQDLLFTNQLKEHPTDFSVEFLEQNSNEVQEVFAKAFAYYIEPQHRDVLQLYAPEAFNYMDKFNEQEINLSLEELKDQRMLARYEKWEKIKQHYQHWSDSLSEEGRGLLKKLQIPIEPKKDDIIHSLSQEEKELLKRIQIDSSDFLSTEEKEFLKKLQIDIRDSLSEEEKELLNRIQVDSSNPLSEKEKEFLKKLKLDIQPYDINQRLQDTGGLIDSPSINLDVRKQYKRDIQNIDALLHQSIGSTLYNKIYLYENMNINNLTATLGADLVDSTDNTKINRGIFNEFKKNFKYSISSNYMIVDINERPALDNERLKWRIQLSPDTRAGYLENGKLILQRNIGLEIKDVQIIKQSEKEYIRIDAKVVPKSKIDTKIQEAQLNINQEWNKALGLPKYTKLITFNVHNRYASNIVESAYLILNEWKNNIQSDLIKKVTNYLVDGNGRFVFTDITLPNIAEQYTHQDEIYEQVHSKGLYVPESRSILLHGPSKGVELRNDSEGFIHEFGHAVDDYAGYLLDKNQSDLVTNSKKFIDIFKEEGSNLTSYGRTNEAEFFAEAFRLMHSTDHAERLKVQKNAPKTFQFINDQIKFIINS
Beta-adrenergic receptor kinase 1 (Homo sapiens), sequence (P25098 whole entry, looked up): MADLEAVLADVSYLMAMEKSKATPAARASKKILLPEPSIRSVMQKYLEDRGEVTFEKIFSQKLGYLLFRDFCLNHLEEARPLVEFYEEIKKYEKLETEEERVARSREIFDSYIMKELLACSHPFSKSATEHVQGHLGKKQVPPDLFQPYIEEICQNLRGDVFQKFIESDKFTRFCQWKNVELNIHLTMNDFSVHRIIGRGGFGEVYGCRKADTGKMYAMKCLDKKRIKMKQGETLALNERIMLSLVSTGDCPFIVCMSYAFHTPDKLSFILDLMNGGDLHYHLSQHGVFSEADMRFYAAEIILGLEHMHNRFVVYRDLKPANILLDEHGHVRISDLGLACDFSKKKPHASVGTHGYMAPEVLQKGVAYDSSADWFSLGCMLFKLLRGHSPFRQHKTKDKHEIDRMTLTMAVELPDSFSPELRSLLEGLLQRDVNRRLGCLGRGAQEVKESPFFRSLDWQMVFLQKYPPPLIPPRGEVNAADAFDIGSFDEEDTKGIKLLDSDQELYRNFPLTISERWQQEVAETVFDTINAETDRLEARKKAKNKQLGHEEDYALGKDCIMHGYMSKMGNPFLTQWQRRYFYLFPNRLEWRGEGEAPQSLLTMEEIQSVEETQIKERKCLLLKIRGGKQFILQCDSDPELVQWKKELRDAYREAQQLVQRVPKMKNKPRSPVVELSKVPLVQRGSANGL
AP-2 complex subunit beta (Homo sapiens), sequence (P63010 whole entry, looked up, one chain of several): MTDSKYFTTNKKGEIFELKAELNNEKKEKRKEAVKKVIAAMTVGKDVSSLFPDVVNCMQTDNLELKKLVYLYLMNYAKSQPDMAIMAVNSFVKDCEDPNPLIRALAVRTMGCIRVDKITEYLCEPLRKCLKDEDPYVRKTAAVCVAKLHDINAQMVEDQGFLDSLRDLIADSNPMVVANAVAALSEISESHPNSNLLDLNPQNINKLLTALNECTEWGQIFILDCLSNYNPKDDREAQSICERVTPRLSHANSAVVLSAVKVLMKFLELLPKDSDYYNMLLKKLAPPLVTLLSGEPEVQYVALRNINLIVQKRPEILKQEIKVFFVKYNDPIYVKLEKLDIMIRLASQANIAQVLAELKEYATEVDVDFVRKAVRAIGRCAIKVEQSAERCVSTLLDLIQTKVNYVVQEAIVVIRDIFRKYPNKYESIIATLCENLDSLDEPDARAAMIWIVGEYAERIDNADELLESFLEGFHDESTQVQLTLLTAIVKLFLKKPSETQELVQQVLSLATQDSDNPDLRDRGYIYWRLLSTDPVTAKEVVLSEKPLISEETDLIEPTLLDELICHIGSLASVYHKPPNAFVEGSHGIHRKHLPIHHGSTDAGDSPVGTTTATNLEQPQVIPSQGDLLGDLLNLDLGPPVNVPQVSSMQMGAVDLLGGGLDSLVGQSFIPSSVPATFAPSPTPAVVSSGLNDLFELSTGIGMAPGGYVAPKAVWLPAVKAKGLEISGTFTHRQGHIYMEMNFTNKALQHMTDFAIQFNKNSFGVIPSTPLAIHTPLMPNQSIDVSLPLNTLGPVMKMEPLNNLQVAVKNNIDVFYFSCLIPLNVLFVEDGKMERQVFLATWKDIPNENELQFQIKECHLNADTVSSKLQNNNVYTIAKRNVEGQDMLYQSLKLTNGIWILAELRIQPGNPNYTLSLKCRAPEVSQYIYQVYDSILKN
Beta-2 adrenergic receptor (Homo sapiens), sequence (P07550 whole entry, looked up): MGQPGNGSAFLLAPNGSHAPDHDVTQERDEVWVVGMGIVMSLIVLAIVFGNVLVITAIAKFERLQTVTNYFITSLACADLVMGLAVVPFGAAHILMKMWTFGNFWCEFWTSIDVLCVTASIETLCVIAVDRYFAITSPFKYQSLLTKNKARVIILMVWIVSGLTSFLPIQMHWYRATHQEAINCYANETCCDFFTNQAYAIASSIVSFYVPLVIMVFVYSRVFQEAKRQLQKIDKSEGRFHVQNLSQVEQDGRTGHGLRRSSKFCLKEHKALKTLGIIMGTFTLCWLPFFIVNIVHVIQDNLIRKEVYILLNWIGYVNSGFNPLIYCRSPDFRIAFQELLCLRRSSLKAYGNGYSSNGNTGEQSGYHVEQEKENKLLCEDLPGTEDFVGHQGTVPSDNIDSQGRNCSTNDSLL
Botulinum neurotoxin type A (Clostridium botulinum), sequence (P0DPI0 whole entry, looked up): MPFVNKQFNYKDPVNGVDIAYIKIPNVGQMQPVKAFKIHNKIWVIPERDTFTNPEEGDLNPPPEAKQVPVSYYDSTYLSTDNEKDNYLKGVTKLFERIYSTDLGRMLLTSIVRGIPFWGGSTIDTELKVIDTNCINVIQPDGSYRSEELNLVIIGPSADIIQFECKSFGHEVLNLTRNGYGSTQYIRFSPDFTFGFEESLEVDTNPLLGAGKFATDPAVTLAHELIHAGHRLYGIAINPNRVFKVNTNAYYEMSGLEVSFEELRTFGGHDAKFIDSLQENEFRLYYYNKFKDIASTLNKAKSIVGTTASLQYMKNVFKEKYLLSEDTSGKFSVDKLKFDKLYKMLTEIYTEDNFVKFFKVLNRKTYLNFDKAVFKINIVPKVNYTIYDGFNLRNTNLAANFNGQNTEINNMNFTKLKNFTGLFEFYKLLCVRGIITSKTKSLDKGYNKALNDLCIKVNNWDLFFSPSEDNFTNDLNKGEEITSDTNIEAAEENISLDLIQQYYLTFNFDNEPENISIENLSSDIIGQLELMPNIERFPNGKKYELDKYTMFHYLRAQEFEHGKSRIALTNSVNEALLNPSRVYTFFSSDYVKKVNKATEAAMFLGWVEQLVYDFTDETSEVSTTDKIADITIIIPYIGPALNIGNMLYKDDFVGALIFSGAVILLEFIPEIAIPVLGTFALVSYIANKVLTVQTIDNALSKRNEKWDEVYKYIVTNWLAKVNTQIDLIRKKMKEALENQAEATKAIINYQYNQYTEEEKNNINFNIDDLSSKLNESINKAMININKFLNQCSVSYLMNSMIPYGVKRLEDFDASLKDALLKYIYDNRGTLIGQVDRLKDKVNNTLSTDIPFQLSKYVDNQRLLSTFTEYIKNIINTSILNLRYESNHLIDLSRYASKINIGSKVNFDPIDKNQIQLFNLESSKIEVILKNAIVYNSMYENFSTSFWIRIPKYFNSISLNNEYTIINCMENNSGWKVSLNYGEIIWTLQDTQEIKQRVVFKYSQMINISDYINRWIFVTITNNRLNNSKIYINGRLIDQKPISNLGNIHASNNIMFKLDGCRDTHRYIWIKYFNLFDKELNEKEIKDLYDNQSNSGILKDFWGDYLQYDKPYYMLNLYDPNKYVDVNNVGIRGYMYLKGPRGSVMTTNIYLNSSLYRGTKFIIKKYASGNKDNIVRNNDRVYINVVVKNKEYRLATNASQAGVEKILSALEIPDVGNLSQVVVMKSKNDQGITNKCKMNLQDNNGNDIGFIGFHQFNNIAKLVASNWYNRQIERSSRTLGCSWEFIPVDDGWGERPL
ATP-binding cassette sub-family B member 6 (Homo sapiens), sequence (Q9NP58 whole entry, looked up): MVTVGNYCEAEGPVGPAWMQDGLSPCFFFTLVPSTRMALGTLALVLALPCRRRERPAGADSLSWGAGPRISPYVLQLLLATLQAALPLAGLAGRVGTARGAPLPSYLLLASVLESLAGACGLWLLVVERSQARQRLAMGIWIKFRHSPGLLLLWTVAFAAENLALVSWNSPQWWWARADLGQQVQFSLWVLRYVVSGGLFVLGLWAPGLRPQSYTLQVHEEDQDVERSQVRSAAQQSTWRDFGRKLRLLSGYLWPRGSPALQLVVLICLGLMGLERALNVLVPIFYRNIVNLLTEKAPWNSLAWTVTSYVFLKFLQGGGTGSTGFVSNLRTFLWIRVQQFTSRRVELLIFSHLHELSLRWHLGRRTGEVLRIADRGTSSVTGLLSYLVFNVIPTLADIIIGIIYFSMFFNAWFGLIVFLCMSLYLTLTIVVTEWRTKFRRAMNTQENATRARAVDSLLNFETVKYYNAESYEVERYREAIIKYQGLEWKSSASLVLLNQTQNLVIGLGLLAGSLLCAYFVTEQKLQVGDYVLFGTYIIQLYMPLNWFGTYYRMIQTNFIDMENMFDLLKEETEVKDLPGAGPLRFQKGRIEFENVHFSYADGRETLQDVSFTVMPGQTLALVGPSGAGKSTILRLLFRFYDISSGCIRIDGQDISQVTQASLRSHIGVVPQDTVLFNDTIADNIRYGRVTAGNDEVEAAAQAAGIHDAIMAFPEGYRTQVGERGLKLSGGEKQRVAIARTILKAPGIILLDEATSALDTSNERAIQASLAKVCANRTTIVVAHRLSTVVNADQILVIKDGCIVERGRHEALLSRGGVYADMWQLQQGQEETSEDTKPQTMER

CN1C(=O)N(C)C(=O)C2(Cc3ccccc3N3CCOCC32)C1=O (stereo not given)
64.2%: double positive events [6]
active: efflux inhibition (fraction of control) [17] 0.62
inactive: percent of DMSO control GFP [1] 101% | GFP response vs DMSO [2] 103% | percent response of DMSO control [3] 102% | GFP response vs DMSO [4] 93.7% | GFP response, % of DMSO [5] 99.9% | vesicle binding response [6] 3430% | inhibition [7] 8.28% | superoxide response (% of plate) [8] 109% | aptamer binding inhibition [9] 0% | response [10] 4.14% | inhibition [11] -5.91% | response [12] 0.7% | binding (% of control) [13] 102% | inhibition [14] 5% | inhibition [15] 0.6% | inhibition [16] 1.1% | inhibition [18] 5% | differentiation response [19] 0%

c1ccc2c3c([nH]c2c1)CNCC3
inactive: percent of DMSO control GFP [1] 100% | GFP response vs DMSO [2] 104% | percent response of DMSO control [3] 106% | GFP response vs DMSO [4] 111% | GFP response, % of DMSO [5] 105% | vesicle binding response [6] 82.8% | inhibition [7] -19.9% | superoxide response (% of plate) [8] 113% | aptamer binding inhibition [9] -5% | response [10] -12.8% | inhibition [11] -0.49% | response [12] 0.12% | binding (% of control) [13] 181% | inhibition [14] -9.7% | inhibition [15] 0.1% | inhibition [16] -60.3% | efflux inhibition (fraction of control) [17] 0.395 | inhibition [18] -82% | differentiation response [19] -0.18%
55.3%: double positive events [6]

Clc1ccc(COC(Cn2ccnc2)c2ccc(Cl)cc2Cl)cc1 (stereo not given)
inactive: percent of DMSO control GFP [1] 104% | GFP response vs DMSO [2] 111% | percent response of DMSO control [3] 107% | GFP response vs DMSO [4] 120% | GFP response, % of DMSO [5] 103% | vesicle binding response [6] 183% | inhibition [7] -1.09% | superoxide response (% of plate) [8] 121% | aptamer binding inhibition [9] 3% | response [10] 3.99% | inhibition [11] 16.5% | response [12] 2.69% | binding (% of control) [13] 105% | inhibition [14] -1.3% | inhibition [15] -0.4% | inhibition [16] -7% | efflux inhibition (fraction of control) [17] -0.28 | inhibition [18] -31% | differentiation response [19] 1.28%
62.7%: double positive events [6]

C[N+]1(C)C2CCC1CC(OC(=O)C(CO)c1ccccc1)C2 (stereo not given)
61.8%: double positive events [6]
inactive: percent of DMSO control GFP [1] 106% | GFP response vs DMSO [2] 99.3% | percent response of DMSO control [3] 112% | GFP response vs DMSO [4] 88.1% | GFP response, % of DMSO [5] 105% | vesicle binding response [6] 233% | inhibition [7] -6.68% | superoxide response (% of plate) [8] 105% | aptamer binding inhibition [9] 5% | response [10] -0.63% | inhibition [11] 6.92% | response [12] -1.74% | binding (% of control) [13] 98% | inhibition [14] -5.3% | inhibition [15] -0.6% | inhibition [16] 2.6% | efflux inhibition (fraction of control) [17] 0.05 | inhibition [18] -4% | differentiation response [19] -6.6%

CC(C)CCC1(CN2CCCC2=O)C(=O)NC(=O)NC1=O
58.9%: double positive events [6]
inactive: percent of DMSO control GFP [1] 95.4% | GFP response vs DMSO [2] 105% | percent response of DMSO control [3] 86.3% | GFP response vs DMSO [4] 120% | GFP response, % of DMSO [5] 101% | vesicle binding response [6] 219% | inhibition [7] 0.94% | superoxide response (% of plate) [8] 97.2% | aptamer binding inhibition [9] 1% | response [10] 5.39% | inhibition [11] -2.03% | response [12] -6.71% | binding (% of control) [13] 98.4% | inhibition [14] 2.3% | inhibition [15] 0.7% | inhibition [16] -0.7% | efflux inhibition (fraction of control) [17] 0.12 | inhibition [18] 5% | differentiation response [19] 45.6%

C[C@@]1(CO)[C@H](O)CC[C@@]2(C)[C@H]1CC[C@H]1C[C@@H]3C[C@@]12CC[C@]3(O)CO
active: inhibition [11] 54.5%
inactive: percent of DMSO control GFP [1] 105% | GFP response vs DMSO [2] 106% | percent response of DMSO control [3] 102% | GFP response vs DMSO [4] 103% | GFP response, % of DMSO [5] 99.3% | vesicle binding response [6] 225% | inhibition [7] 17.7% | superoxide response (% of plate) [8] 102% | aptamer binding inhibition [9] 0% | response [10] 0.18% | response [12] 3.03% | binding (% of control) [13] 100% | inhibition [14] 4.1% | inhibition [15] 1% | inhibition [16] -0.5% | efflux inhibition (fraction of control) [17] -0.04 | inhibition [18] 6% | differentiation response [19] -1.65%
62.9%: double positive events [6]

O=C1NCCN2CCCC12 (stereo not given)
58.7%: double positive events [6]
active: response [12] 113%
inactive: percent of DMSO control GFP [1] 100% | GFP response vs DMSO [2] 99.7% | percent response of DMSO control [3] 102% | GFP response vs DMSO [4] 93.7% | GFP response, % of DMSO [5] 102% | vesicle binding response [6] 108% | inhibition [7] 12.3% | superoxide response (% of plate) [8] 92.8% | aptamer binding inhibition [9] 0% | response [10] 0.01% | inhibition [11] 4.79% | binding (% of control) [13] 101% | inhibition [14] -0.2% | inhibition [15] -0.6% | inhibition [16] 5.9% | efflux inhibition (fraction of control) [17] -0.09 | inhibition [18] 21% | differentiation response [19] -11.9%

C=C1[C@@H](C)[C@H]2[C@H](Cc3ccccc3)NC(=O)[C@]23OC(=O)/C=C/[C@H](O)CCC[C@@H](C)C/C=C/[C@H]3[C@@H]1O
62.1%: double positive events [6]
inactive: percent of DMSO control GFP [1] 106% | GFP response vs DMSO [2] 102% | percent response of DMSO control [3] 106% | GFP response vs DMSO [4] 114% | GFP response, % of DMSO [5] 119% | vesicle binding response [6] 205% | inhibition [7] -2.82% | superoxide response (% of plate) [8] 102% | aptamer binding inhibition [9] 4% | response [10] 36.2% | inhibition [11] -4.43% | response [12] 0.39% | binding (% of control) [13] 102% | inhibition [14] 2% | inhibition [15] 0.4% | inhibition [16] -2.5% | efflux inhibition (fraction of control) [17] -0.21 | inhibition [18] 7% | differentiation response [19] -4%
